Source: PubChem BioAssay (NCATS)
Results filed as inconclusive are left out. Entries that show only a call come without a potency. The source made the active and inactive calls. Unless noted, the call rests on the fitted dose curve; in most records, active means well fitted curve in the direction sought with a large enough effect; inconclusive means small, poorly fitted or top-dose-only effect, or another doubt; inactive means no such curve, though single readings can be large; an effect the other way counts as inactive or inconclusive. Residues, ends and D or L forms follow the SMILES beside them. *: point of attachment. Cbz = O=C(OCc1ccccc1)*

How the values were obtained:
[1] = qHTS to identify inhibitors of the type 1 interferon - major histocompatibility complex class I in skeletal muscle: primary screen against the NCATS Mechanism Interrogation Plate v5.0 (MIPE) Libary (AID 1347411); further: nearly all actives have a fitted effect of over 65% in size; further: potency means the concentration at half of the fitted maximal effect
How it was run: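 IFN-beta-driven (4 ng/ml) HLA-B-HiBit expression in CRISPR-tagged C25cl48 myoblasts; compounds 11-pt, 1:3, max 46 uM, 24 hr exposure; lytic NanoLuc complementation luminescence.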

[2] = target: Calcium and integrin-binding protein 1 (Homo sapiens) (UniProt Q99828); test: Primary qHTS for Identification of Calcium Integrin Binding Protein 1 (CIB1) Competitor (AID 1508620);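 further: GST tagged CIB1 binding a fluorescein labelled alphaIIb integrin peptide tracer; top concentration of the series differs between compounds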
How it was run: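 Fluorescence polarization competition: CIB1-GST (1 uM final) preincubated with compound 15 min at room temperature, then FITC-labeled alphaIIb peptide (100 nM final) added for another 15 min. Polarization read at Ex 480/Em 540.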

[3] = Primary qHTS for small molecule stabilizers of the endoplasmic reticulum resident proteome: Secreted ER Calcium Modulated Protein (SERCaMP) assay (AID 1508630)
How it was run: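 The SH-SY5Y reporter protocol was run at 3 concentrations up to 38.3 uM (primary) or 11 concentrations (follow-up): 16 h compound, 100 nM thapsigargin for 4 h, then extracellular luciferase luminescence.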

[4] = Primary qHTS for inhibitors of nuclear receptor binding SET domain protein 2 (NSD2) in an isogenic RCH-ACV NSD2 p.E1099K mutant (9B) (AID 1645876); further: nearly all actives have a fitted effect of over 70% in size; further: potency means the concentration at half of the fitted maximal effect
[5] = target: Cytochrome P450 2C9 (Homo sapiens) (UniProt P11712); test: Cytochrome P450 family 2 subfamily C member 9 (CYP2C9) small molecule antagonists: luciferase biochemical (cell-free) qHTS assay (AID 1645842; active means well fitted curve in the direction sought with a large enough effect in the repeat runs; an effect the other way counts as inactive or inconclusive; further: potency means the concentration at half of the fitted maximal effect; nearly all actives have a fitted effect of over 55% in size)
How it was run: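 P450-Glo CYP2C9 system: proluciferin substrate with enzyme in mix containing 0.4% BSA, 10 min at room temperature, then NADPH regeneration solution added and incubated 1 h at 37C. Detection reagent stopped reaction; luminescence read after 20 min as RLU.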

[6] = Primary qHTS for inhibitors of nuclear receptor binding SET domain protein 2 (NSD2) in an RCH-ACV wild type WT cells (2C) (AID 1645877); further: nearly all actives have a fitted effect of over 70% in size; further: potency means the concentration at half of the fitted maximal effect
[7] = target: Catechol O-methyltransferase (Homo sapiens) (UniProt P21964); test: Confirmatory Screen for Target Class Profiling of Small Molecule Inhibitors of Methyltransferases (AID 1745852; calls by dose curve); details: MTase-Glo luminescence, SAH detection, recombinant enzyme; measured here: COMT max response; stronger effect = lower value
[8] = target: Guanidinoacetate N-methyltransferase (Homo sapiens) (UniProt Q14353); test: as above; details: activity change, negative = inhibition: at 57.3 µM (top of the series)

Chain of Calcium and integrin-binding protein 1 (Homo sapiens) (Q99828 whole entry, looked up): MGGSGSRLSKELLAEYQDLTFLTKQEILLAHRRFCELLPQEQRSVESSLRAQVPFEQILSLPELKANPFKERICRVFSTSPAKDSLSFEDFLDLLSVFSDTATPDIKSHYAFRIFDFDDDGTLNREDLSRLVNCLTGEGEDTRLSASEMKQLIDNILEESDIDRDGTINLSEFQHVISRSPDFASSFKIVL
Chain of Catechol O-methyltransferase (Homo sapiens) (P21964 whole entry, looked up): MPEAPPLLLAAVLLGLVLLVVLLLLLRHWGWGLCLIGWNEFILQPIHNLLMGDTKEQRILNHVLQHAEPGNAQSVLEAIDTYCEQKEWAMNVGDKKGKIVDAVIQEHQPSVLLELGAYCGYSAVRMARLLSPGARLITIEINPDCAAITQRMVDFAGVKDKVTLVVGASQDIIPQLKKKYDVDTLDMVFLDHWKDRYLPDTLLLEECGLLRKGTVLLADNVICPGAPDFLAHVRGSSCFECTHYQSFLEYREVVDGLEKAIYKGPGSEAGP
Chain of Cytochrome P450 2C9 (Homo sapiens) (P11712 whole entry, looked up): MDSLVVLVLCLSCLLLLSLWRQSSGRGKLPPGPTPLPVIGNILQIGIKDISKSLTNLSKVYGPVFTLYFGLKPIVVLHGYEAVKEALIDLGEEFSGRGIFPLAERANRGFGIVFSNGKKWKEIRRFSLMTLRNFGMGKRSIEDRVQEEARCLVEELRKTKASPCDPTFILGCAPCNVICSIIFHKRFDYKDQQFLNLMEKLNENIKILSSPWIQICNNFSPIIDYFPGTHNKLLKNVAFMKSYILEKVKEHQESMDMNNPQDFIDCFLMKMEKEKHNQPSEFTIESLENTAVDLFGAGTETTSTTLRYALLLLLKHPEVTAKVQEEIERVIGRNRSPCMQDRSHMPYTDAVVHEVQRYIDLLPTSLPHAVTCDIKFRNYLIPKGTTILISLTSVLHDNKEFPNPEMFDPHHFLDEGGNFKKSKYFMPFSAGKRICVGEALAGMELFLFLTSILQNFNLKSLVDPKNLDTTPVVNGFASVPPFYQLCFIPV

Row | SMILES | Potency [1] | Potency [2] | outcome [3] | Potency [4] | Potency [5] | Potency [6] | activity [7] [%] | Potency [8]
1 | Nc1nc2c(c(=O)[nH]1)N(C=O)[C@H](CNc1ccc(C(=O)N[C@@H](CCC(=O)O)C(=O)O)cc1)CN2 | inactive | inactive | inactive | inactive | – | – | – | –
2 | C=Cc1c(C)c2cc3nc(cc4[nH]c(cc5nc(cc1[nH]2)C(C)=C5CCC(=O)O)c(CCC(=O)OC)c4C)[C@@]1(C)C3=CC=C(C(=O)OC)[C@H]1C(=O)OC | inactive | inactive | inactive | inactive | 26800 nM (active) | – | – | –
3 | CC(C)[C@H](CO)Nc1nc(Nc2cccc(Cl)c2)c2ncn(C(C)C)c2n1 | 16500 nM (active) | inactive | inactive | 9340 nM (active) | – | 9340 nM (active) | – | –
4 | CC(C)C[C@@H](C=O)NC(=O)[C@H](CC(C)C)NC(=O)[C@H](CC(C)C)NC(=O)OCc1ccccc1 (Cbz-Leu-Leu-Leu-aldehyde) | 2080 nM (active) | inactive | inactive | 1050 nM (active) | – | 934 nM (active) | – | –
5 | CC(=O)OC[C@@H]1O[C@@H](n2ccc(=O)[nH]c2=O)[C@H](OC(C)=O)[C@H]1OC(C)=O | inactive | inactive | inactive | inactive | – | inactive | – | –
6 | CCOC(=O)C=C[C@H](C[C@@H]1CCNC1=O)NC(=O)[C@@H](CC(=O)[C@@H](NC(=O)c1cc(C)on1)C(C)C)Cc1ccc(F)cc1 | inactive | inactive | inactive | inactive | – | – | – | –
7 | Nc1cccc2c1C(=O)N(C1CCC(=O)NC1=O)C2=O (configuration not stated) | inactive | – | inactive | – | – | – | – | –
8 | c1cc(N[C@@H]2CCNC2)nc(-c2cnc3ccc(-c4cn[nH]c4)cn23)c1 | 829 nM (active) | inactive | inactive | 2630 nM (active) | – | 934 nM (active) | -4.23 | inactive
